DRV1 agonist: activates human resolvin D1 receptor GPR32. 48,000 compounds, 2.5% hits. AID 1346428. CHO-K1 GPR32 beta-arrestin PathHunter luminescence, 90 min; zero percent set by DMSO-only wells. activation, % at 76.9 µM;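 active = activation of at least 60% and not above a set upper limit, about 1 call in 100 departs from these limits; inconclusive = activation of 40% to 60%, or above that upper limit; inactive = activation under 40%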; note: 0% is about no effect
Target sequence (O75388 whole entry, looked up): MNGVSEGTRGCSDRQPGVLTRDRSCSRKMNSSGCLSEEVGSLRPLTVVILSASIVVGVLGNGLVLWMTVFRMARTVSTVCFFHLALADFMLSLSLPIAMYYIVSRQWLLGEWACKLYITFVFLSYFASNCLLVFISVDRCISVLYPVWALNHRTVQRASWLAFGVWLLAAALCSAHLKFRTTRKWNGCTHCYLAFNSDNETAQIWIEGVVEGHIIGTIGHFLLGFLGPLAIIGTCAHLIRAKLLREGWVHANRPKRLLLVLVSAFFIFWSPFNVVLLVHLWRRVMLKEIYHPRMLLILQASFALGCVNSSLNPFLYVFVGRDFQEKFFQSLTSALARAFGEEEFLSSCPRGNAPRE
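GPR32 activation in stably transfected CHO-K1 cells, detected as beta-arrestin recruitment by enzyme-fragment complementation. Compound exposure: 90 min, 37 °C.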
UDG counterscr: UDG inhibition counter-screen; AID 1347430; 91,000 compounds, 0.14% hits; FRET deamination/UDG coupled assay, UDG read, 4 h; Potency, µM (highest dose often 115 µM), for the others: at the highest dose activity change, negative = inhibition, hits mostly inhibitors; note: potency is the fitted concentration of half-maximal effect; % is set by controls: 0 for no effect and ±100 for the full control effect; nearly all actives have a fitted effect of over 65% in size
AID inhibitor: activation induced cytidine deaminase inhibition; 91,000 compounds, 0.32% hits; AID deamination FRET fluorescence, UDG-coupled, 4 h; Potency, µM (highest dose often 115 µM), most hits filed as inhibitors; note: potency is the fitted concentration of half-maximal effect; % is set by controls: 0 for no effect and ±100 for the full control effect; nearly all actives have a fitted effect of over 25% in size
Target sequence (Q9GZX7 whole entry, looked up): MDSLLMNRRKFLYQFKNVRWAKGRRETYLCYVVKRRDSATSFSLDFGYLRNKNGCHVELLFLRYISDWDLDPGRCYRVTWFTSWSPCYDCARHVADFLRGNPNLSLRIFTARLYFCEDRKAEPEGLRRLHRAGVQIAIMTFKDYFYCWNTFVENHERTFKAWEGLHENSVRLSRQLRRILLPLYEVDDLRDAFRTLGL
The depositor's hits bear a star; i = inactive; ? = inconclusive; / = no result given; ! = not active in a repeat; [ ] = remark or other dose. The entries come from a sample that favours hits as a whole. Unless noted, calls come from the whole dose curve; as a rule, active = well fitted curve in the direction sought with a large enough effect; inconclusive = small, poorly fitted or top-dose-only effect, or another doubt; inactive = no such curve, though single readings can be large; an effect the other way counts as inactive or inconclusive.

SMILES	DRV1 agonist	UDG counterscr	AID inhibitor
O=C(COC(=O)CCCC1=NS(=O)(=O)c2ccccc2N1)Nc1ccc(Br)cc1	?	-6%	i
Cc1ccc(C(=O)C(C)OC(=O)c2ccc(S(=O)(=O)N(C)C)cc2)cc1 (configuration not stated)	/	-3%	i
CC1CCCCC1NC(=O)c1ccc(-c2ccccc2)cc1 (configuration not stated)	/	0%	i
CC(C)(C)c1ccc(C(=O)NNc2ncnc3c2cnn3-c2ccc(Cl)cc2)cc1	26	?	?
CC(C(=O)c1ccccc1)C1(O)C(=O)Nc2ccc(Br)cc21 (configuration not stated)	/	-3%	i
CCOC(=O)c1ccccc1NC(=O)COC(=O)c1nn(-c2ccccc2)c(=O)c2ccccc12	/	7%	i
Cc1nnc(NC(=O)c2nc(S(=O)(=O)Cc3ccccc3)ncc2Cl)s1	81*	5%	i
COc1ccc(-c2cc(C(=O)Nc3ccn(Cc4ccc(C)cc4)n3)no2)cc1OC	78*	2%	i
Cc1cc(C)cc(NS(=O)(=O)c2ccc(-n3cccn3)cc2)c1	7	-1%	i
Cc1ccc(CCNc2ncnc3onc(C)c23)cc1	97*	-8%	i
Cc1ccccc1Nc1c(-c2c[nH]c3ccccc23)nc2cccc(C)n12	63*	-9%	i
CCc1[nH]c2ccc(C(=O)O)cc2c1C	/	-1%	i
CCCCOc1ccc(C(=O)NCCc2csc(-c3cccc(F)c3)n2)cc1	22	5%	i
CC(=O)Nc1cccc(NC(=O)CN2C(=O)CCSc3ccccc32)c1	0	8%	i
COc1ccc(Cn2c(=O)c3ccccc3n3c(-c4cccc(OC)c4O)nnc23)cc1	/	6%	i
CC1CCN(C(=O)c2cc(-c3cccc(Cl)c3)on2)CC1	28	45%	i
O=C1CC(c2nc(-c3ccccc3)no2)CN1c1ccccc1 (configuration not stated)	65*	44%	?
CC(C)C(=O)N/N=C/c1ccco1	/	-10%	i
CCOC(=O)c1ccc(NC(=O)CCn2nc(C)c(S(=O)(=O)N3CCCCC3)c2C)cc1	/	-6%	i
NC(=O)c1nn(CC(=O)NC2CCCCCC2)c(=O)c2ccccc12	/	4%	i
Cc1ccc(CN(C(=O)COc2ccc(C(C)C)cc2)C2CCS(=O)(=O)C2)o1 (configuration not stated)	61*	?	i
CC(=O)NC(NC(C)=O)c1ccccn1	/	4%	i
CC1=C(C(=O)OC2CCCCCC2)C(c2c(Cl)cccc2Cl)CC(=O)N1 (configuration not stated)	36	-26%	i
CC1=C(C(=O)Nc2ccccc2Cl)C(c2cccc(O)c2)n2ncnc2N1 (configuration not stated)	-5	2%	i
O=C(Cc1ccc(Cl)cc1)NCCc1csc2nc(-c3ccccc3F)nn12	121*	16%	i
SMILES	DRV1 agonist	UDG counterscr	AID inhibitor
COc1cc(NC(=O)CSc2nc(-c3ccc(C)cc3)nc3c2Cc2ccccc2O3)cc(OC)c1	8	-17%	i
Cc1ccccc1C(=O)Nc1cccc(-c2cn3cccnc3n2)c1	?	-9%	i
COc1ccccc1-c1cc(C(=O)Nc2c(C)nn(Cc3ccc(Cl)cc3)c2C)no1	72*	-30%	i
CCCN(Cc1cc(=O)[nH]c2c(OC)cccc12)C(=O)Nc1ccccc1OCC	/	-10%	i
COCCCNC(=O)Cn1c(=O)n(Cc2ccc(C(=O)NCc3ccc(C)cc3)cc2)c(=O)c2ccccc21	98*	-2%	?
CCOc1ccc(CNC(=O)c2sc3ncnc(N(C)C4CCCCC4)c3c2C)cc1	-16	-15%	?
Cc1cccc(N(CC(=O)NCCc2ccccc2)S(=O)(=O)c2ccccc2)c1C	1	3%[57.5 µM]	i
Cc1cccc(NC(=O)CNC(=O)COC(=O)Cc2n[nH]c(=O)c3ccccc23)c1C	/	-1%	i
O=C(O)Cn1cc(C(C(=O)O)N2CCN(c3ccc(F)cc3)CC2)c2ccc(F)cc21 (configuration not stated)	/	10%	i
CCn1c(=O)cc(SCC(=O)Nc2ccc(C)c(F)c2)c2ccccc21	46	?	i
COC(=O)c1ccc(N2CC3=C(C2=O)C(c2ccccc2)NC(=O)N3C)cc1 (configuration not stated)	/	-6%	i
COc1ccccc1C(=O)Nc1ccc(NC(=O)c2cccs2)cc1	-3	-13%	?
Cc1cc(C=O)c(C)n1C	/	4%	i
CCCOc1ccc(C(=O)N(Cc2ccc(C(C)C)cc2)C2CCS(=O)(=O)C2)cc1 (configuration not stated)	/	-18%	?
CC(=O)N(c1nc(C)c(C(=O)Nc2ccc3cc[nH]c3c2)s1)C(C)C	/	5%	i
CSc1ccc(CN(C)CC(=O)NC(=O)NCc2ccco2)cc1	/	14%	i
CC(=O)Nc1cccc(C(C)NC(=O)Nc2cccc(C(F)(F)F)c2)c1 (configuration not stated)	/	-11%	i
CCOc1ccc(Nc2oc(-c3ccc(COc4ccc(OC)cc4)o3)nc2C#N)cc1	86*	-2%	i
COCCCNC(=O)c1ccc(Cn2c(=O)c3ccccc3n(CC(=O)Nc3ccc(C)cc3C)c2=O)cc1	7	-11%	i
Cc1cc(CSc2nnc(-c3ccc(Cl)cc3)n2Cc2ccco2)on1	/	-11%	i
O=C(COc1cccc(Cl)c1)N1CCC(c2nc3ccccc3s2)CC1	72*	-16%[57.5 µM]	i
COc1ccc(CNC(=O)c2cc(-c3cccc(Cl)c3)on2)cc1	66*	-4%	?
CCCCC1C(=O)N(c2ccccc2)N(c2ccc(O)cc2)C1=O (configuration not stated)	109*	/	/
Cc1c(Cl)cccc1NS(=O)(=O)c1ccc(NS(=O)(=O)c2ccc3c(c2)OCCO3)cc1	68*	-6%	?
CC(C)c1noc(CCC(=O)Nc2ccccn2)n1	/	-3%	i
SMILES	DRV1 agonist	UDG counterscr	AID inhibitor
CC(C)CCn1c(SC(C)C)nc2c1c(=O)[nH]c(=O)n2C	/	-8%	i
CCCCCCCC/C=C\CCCCCCCC(=O)NCc1ccc(O)c(OC)c1	75*!	-4%	i
CCc1ccc(NC(=O)Cn2nc(C(F)(F)F)c3c2CCCC3)cc1	7	-4%	i
COc1ccccc1NC(=O)COC(=O)CC(C)(C)CC1=NS(=O)(=O)c2ccccc2N1	?	-2%	i
O=S(=O)(Nc1cccc(C(F)(F)F)c1)c1ccc(NS(=O)(=O)c2ccc3c(c2)OCCO3)cc1	?	-5%	i
CC(C)(CC(=O)OCC(=O)Nc1ccccc1F)CC1=NS(=O)(=O)c2ccccc2N1	112*	4%	i
COc1ccc(C(=O)Nc2ccc(NC(=O)c3cccs3)cc2)cc1OC	-31	-19%	63µM*
CC1=C(C(=O)OC(C)C)C(c2cccc(Cl)c2Cl)CC(=O)N1 (configuration not stated)	/	0%	i
